The source of these data is PubChem BioAssay (Tox21).

Several values for one entry are separate records, joined by “and”; a condition that tells them apart may be missing. Equal entries are not always repeated. Records with an inconclusive call do not appear. A structure can be active in one record and inactive in another. Activity calls are given as the source filed them. Unless noted, calls come from the whole dose curve; as a rule, active = well fitted curve in the direction sought with a large enough effect in the repeat runs; inconclusive = weak or mixed curves; inactive = no such curve, though single readings can be large; an effect the other way counts as inactive or inconclusive.

A short description of assay [1]: qHTS assay to identify small molecule antagonists of the retinoid acid receptor (RAR) signaling pathway - cell viability counter screen (AID 1159551). Note: nearly all actives have a fitted effect of over 35% in size. Note: potency is the fitted concentration of half-maximal effect. In short, it runs like this: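 C3RL4 cells were seeded overnight at 37 C, then treated with compounds plus 1 uM (final) retinol for 6 h at 37 C. Viability was read as ATP by CellTiter-Glo luminescence after 30 min at room temperature.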

Assay [2] is described as follows: qHTS assay to identify small molecule antagonists of the retinoic acid receptor (RAR) signaling pathway (AID 1159552; note: nearly all actives have a fitted effect of over 50% in size; note: potency is the fitted concentration of half-maximal effect). Summed up: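 Cells of the C3RL4 line were seeded, incubated overnight, then dosed with compounds in DMSO followed immediately by retinol (1 uM final). Six hours later luciferase detection reagent went in; signal was measured after 30 min at RT.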
For orientation: In qHTS, concentration-response curves come from the screen itself.

A short description of assay [3]: qHTS assay to identify small molecule antagonists of the estrogen related receptor (ERR) signaling pathway from Tox21 library - cell viability counter screen (AID 1224834). Note: nearly all actives have a fitted effect of over 30% in size. Note: potency is the fitted concentration of half-maximal effect. In short, it runs like this: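 ERR reporter cells were plated 6 h before compound addition, then exposed to test compounds in DMSO for 17.5 h at 37 C. Viability was read as CellTiter-Fluor fluorescence after a 30-minute incubation at 37 C.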

For assay [4], the target named is Luciferin 4-monooxygenase (Photinus pyralis) (UniProt P08659). Put plainly: qHTS assay to identify small molecule inhibitors of firefly luciferase (AID 1224835). Note: nearly all actives have a fitted effect of over 25% in size. Note: potency is the fitted concentration of half-maximal effect. Summed up: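 Biochemical qHTS: compounds run as interplate titrations against purified firefly enzyme, with D-luciferin and ATP each at its KM concentration. Light output recorded by CCD imaging.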
Sequence of Luciferin 4-monooxygenase (Photinus pyralis) (P08659 whole entry, looked up): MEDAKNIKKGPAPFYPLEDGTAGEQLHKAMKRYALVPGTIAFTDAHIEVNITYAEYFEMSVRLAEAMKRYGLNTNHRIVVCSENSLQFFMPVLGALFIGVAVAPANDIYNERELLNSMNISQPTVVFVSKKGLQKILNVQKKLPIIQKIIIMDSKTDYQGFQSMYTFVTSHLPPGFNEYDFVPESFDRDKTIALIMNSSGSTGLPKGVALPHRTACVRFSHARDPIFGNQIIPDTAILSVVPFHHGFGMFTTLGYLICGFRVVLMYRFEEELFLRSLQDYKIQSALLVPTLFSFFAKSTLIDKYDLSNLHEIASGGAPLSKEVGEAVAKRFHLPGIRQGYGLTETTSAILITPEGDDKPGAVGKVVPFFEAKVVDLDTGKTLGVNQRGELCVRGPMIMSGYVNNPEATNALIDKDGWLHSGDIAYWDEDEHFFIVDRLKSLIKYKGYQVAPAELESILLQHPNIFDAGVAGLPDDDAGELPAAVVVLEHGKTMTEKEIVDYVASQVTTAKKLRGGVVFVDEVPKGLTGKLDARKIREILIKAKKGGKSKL
The nature of assay [5]: qHTS assay to identify small molecule agonists of the constitutive androstane receptor (CAR) signaling pathway - cell viability counter screen (AID 1224836). Note: nearly all actives have a fitted effect of over 45% in size. Note: potency is the fitted concentration of half-maximal effect. Summed up: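 HepG2-CYP2B6-hCAR, 2500 cells/well, 4 h pre-incubation; cpd 15 conc + PK11195 0.75 uM final; 23 h, 37 C/5% CO2; CellTiter-Fluor, fluorescence.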
Assay [6] in a line: qHTS assay to identify small molecule antagonists of the constitutive androstane receptor (CAR) signaling pathway - cell viability counter screen (AID 1224837). Note: nearly all actives have a fitted effect of over 45% in size. Note: potency is the fitted concentration of half-maximal effect. In short, it runs like this:
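HepG2 cells stably expressing hCAR and a CYP2B6-2.2kb reporter were plated and pre-incubated 4 hr at 37 C/5% CO2, then given compounds at 15 concentrations plus 50 nM CITCO (final). After 23 hr, viability was read by CellTiter-Fluor fluorescence.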

Assay [7] has as its target Nuclear receptor subfamily 1 group I member 3 (Homo sapiens) (UniProt Q14994). Put plainly: qHTS assay to identify small molecule antagonists of the constitutive androstane receptor (CAR) signaling pathway (AID 1224838). Note: nearly all actives have a fitted effect of over 40% in size. Note: potency is the fitted concentration of half-maximal effect. Summed up:
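HepG2 cells stably co-transfected with hCAR and a CYP2B6-2.2kb luciferase reporter were seeded 4 h before compound addition at 15 concentrations. Cells were stimulated with 50 nM CITCO (final) for 24 h at 37 C; luciferase luminescence was then read.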

For assay [8] the target is unchanged. Briefly: qHTS assay to identify small molecule agonists of the constitutive androstane receptor (CAR) signaling pathway (AID 1224839).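 For activation: HepG2 cells stably carrying human CAR and a CYP2B6 luciferase reporter; series mostly up to about 92 µM.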 Note: nearly all actives have a fitted effect of over 15% in size. Note: potency is the fitted concentration of half-maximal effect. Summed up:
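HepG2-CYP2B6-hCAR cells, 2500/well, 4 h pre-incubation; compounds 15 conc.; PK11195 0.75 uM final; 24 h, 37 C/5% CO2; ONE-Glo luciferase read.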

Assay [9] can be described thus: qHTS assay to identify small molecule antagonists of the estrogen related receptor signaling pathway with the pleiotropic PPARgamma coactivator (PGC) from Tox21 10K library - cell viability counter screen (AID 1224840; active = well fitted cell-killing curve with a large enough effect in the repeat runs, not every such curve was filed as active; note: nearly all actives have a fitted effect of over 40% in size; note: potency is the fitted concentration of half-maximal effect). Summed up:
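PGC/ERR cells were seeded at 2,000 cells/well and left 6 hours at 37 C/5% CO2 before pin-tool addition of compounds in DMSO. After 17.5 hours at 37 C, CellTiter-Fluor was added and fluorescence read 30 minutes later.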

The nature of assay [10]: qHTS assay to identify small molecule antagonists of the estrogen related receptor signaling pathway with the pleiotropic PPARgamma coactivator (PGC) from Tox21 10K library (AID 1224841; call rule not given here; note: actives are mostly falling curves and most rising ones were filed inactive; nearly all actives have a fitted effect of over 50% in size; note: potency is the fitted concentration of half-maximal effect). Summed up:
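PGC/ERR reporter cells were seeded at 2,000 cells/well and held 6 hours at 37 C/5% CO2 before pin-tool addition of compounds in DMSO. After 18 hours at 37 C, One-Glo was added and luminescence read after 30 minutes at room temperature.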

The nature of assay [11]: qHTS assay to identify small molecule agonists of the estrogen related receptor signaling pathway with the pleiotropic PPARgamma coactivator (PGC) from Tox21 10K library (AID 1224842). Note: nearly all actives have a fitted effect of over 15% in size. In short, it runs like this:
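PGC/ERR reporter cell line, 2,000 cells per well, incubated 6 h at 37 C before 23 nL compound in DMSO was added. After 18 h at 37 C, One-Glo luminescence read following 30 min at room temperature.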

The target of assay [12] is Thyrotropin receptor (Homo sapiens) (UniProt P16473). Put plainly: qHTS assay to identify small molecule agonists of the thyroid stimulating hormone receptor (TSHR) signaling pathway (AID 1224843; calls by dose curve; note: nearly all actives have a fitted effect of over 45% in size). In short, it runs like this: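 Steps: seed 800 TSHR-HEK293 cells per well; add test compound and hold 30 min at ambient temperature; dispense cAMP-d2 then anti-cAMP cryptate; incubate 1 h at ambient; measure fluorescence intensity.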
Sequence of Thyrotropin receptor (Homo sapiens) (P16473 whole entry, looked up): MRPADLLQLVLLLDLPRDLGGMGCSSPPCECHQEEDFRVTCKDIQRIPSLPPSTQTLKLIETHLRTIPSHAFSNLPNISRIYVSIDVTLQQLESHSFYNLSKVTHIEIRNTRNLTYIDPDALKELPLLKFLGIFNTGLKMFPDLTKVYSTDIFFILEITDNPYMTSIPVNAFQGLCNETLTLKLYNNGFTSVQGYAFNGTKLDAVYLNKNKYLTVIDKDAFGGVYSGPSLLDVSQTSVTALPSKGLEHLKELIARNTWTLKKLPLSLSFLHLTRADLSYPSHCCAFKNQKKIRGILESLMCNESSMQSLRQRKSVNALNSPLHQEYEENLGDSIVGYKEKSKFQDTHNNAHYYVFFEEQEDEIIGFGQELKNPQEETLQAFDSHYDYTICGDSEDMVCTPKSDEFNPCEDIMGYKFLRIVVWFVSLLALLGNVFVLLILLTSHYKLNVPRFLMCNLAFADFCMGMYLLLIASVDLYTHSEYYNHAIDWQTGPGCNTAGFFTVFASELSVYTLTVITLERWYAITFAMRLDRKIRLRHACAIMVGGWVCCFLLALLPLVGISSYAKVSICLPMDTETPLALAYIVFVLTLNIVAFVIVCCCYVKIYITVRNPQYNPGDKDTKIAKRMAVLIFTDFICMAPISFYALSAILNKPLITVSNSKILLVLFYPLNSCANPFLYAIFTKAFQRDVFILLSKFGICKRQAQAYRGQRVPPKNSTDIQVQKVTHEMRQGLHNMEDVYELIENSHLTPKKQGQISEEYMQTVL

A short description of assay [13]: qHTS assay to identify small molecule agonists of the hypoxia (HIF-1) signaling pathway - cell viability counter screen (AID 1224844; calls by dose curve; note: nearly all actives have a fitted effect of over 50% in size; note: potency is the fitted concentration of half-maximal effect). Summed up:
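HRE-bla ME-180 cells in medium with 0.5% dialyzed FBS were preincubated 5 hrs at 37C, exposed to compounds for 17 hrs, then viability was read as CellTiter-Glo luminescence after 30 min at room temperature, in the reporter wells.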

The nature of assay [14]: qHTS assay to identify small molecule agonists of the retinoic acid receptor (RAR) signaling pathway (AID 1159553). Note: potency is the fitted concentration of half-maximal effect. Summed up: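 C3RL4 cells carrying a RARE luciferase reporter were plated overnight at 37 C, then exposed to compounds in DMSO for 6 hr at 37 C and 5% CO2. Luminescence was read 30 min after luciferase reagent addition at room temperature.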
A short description of assay [15]: qHTS assay to identify small molecule agonists of H2AX (AID 1224845; active = well fitted activation curve with a large enough effect in the signal ratio in the repeat runs, not every such curve was filed as active; the % refers to the signal ratio; note: potency is the fitted concentration of half-maximal effect). In short, it runs like this: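 Wild-type CHO-K1 cells, plated overnight, exposed 3hr at 37C to 15 concentrations (0.76% DMSO final). Lysed, then HTRF anti-pH2AX (S139) cryptate and anti-H2AX-d2 antibodies, 24 hr room temperature; 665/620 nm emission read.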
% is set by controls: 0 for no effect and ±100 for the full control effect.

Sequence of Nuclear receptor subfamily 1 group I member 3 (Homo sapiens) (Q14994 whole entry, looked up): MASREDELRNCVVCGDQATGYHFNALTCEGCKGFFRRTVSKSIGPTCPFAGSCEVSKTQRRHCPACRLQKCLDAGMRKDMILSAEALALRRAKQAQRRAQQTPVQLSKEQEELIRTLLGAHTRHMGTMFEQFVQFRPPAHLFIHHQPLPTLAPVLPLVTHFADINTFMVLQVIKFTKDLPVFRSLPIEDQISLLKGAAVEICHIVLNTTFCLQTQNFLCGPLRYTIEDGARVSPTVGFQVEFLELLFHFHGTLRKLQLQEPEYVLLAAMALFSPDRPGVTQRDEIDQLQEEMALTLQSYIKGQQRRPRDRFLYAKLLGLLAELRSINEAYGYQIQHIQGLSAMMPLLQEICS

`CCCCCCCCCCCCCCCCCCn1cc[n+](C)c1`: the Potency in assay [1] was 48.3 µM (active); in [2], 21.6 µM (active); in [3], 27.1 µM (active); in assay [5] it was 24.2 µM (active); in [6], 17.1 µM (active); in [7], 43 µM (active). In addition, the Potency in assay [9] was 30.5 µM (active); in assay [10] it was 24.2 µM (active); in [13], 43.4 µM (active). Also, the Potency entry in assay [4], in assay [8], in [11] and in assay [12] was “inactive” in each case.
As to `Oc1c(Cl)c(Cl)cc(Cl)c1Cl`, the Potency result in assay [1], in [14], in assay [6], in assay [8], in assay [11] and in assay [12] was “inactive” throughout. Further, the Potency entry in assay [13] and in assay [15] was “inactive” in each case. Further, the Potency in [2] is 66.7 µM (active); in assay [4] it was 87 µM (active); in assay [10], 53 µM (active).
As to `CCCCCCCCCCCCBr`, the Potency result in assay [1], in assay [2], in assay [14], in assay [3], in assay [5] and in assay [7] was “inactive” each time. Further, the Potency result in assay [8], in assay [9] and in [12] was “inactive” in each case.
For the compound `CC(c1ccc(O)cc1)c1ccc(O)cc1`, the Potency entry in assay [1], in [2], in [3], in assay [5], in assay [6] and in [7] was “inactive” in each case. Besides, the Potency result in [9], in [10], in [11], in assay [12] and in assay [13] was “inactive” each time. Moreover, the Potency in [4] was 74.7 µM (active) and 44.8 µM (active); in assay [8] it was 51.1 µM (active) and 30.6 µM (active); in assay [15] it was “inactive and 56.6 µM (active)”.
Take `[Cl][Sn]([c]1ccccc1)([c]1ccccc1)[c]1ccccc1`: the Potency in [1] is 4.61 µM (active); in [2], 0.092 µM (active); in assay [3] it was 1.16 µM (active); in assay [4], 6.01 µM (active); in [5] it was 3.66 µM (active); in [6], 2.06 µM (active). In addition, the Potency in assay [7] was 0.206 µM (active); in [9], 0.82 µM (active); in assay [10] it was 0.82 µM (active); in assay [15], 0.677 µM (active). In addition, the activation in [8] is -23.6% [at 19 µM] (inactive); in assay [11], -35.3% [at 19 µM] (inactive).
On to `CC(C)(C)c1ccc(CSc2cnn(C(C)(C)C)c(=O)c2Cl)cc1`, for which the Potency entry in assay [1], in [2], in [14], in assay [4], in assay [7] and in assay [8] was “inactive” each time. Further, the Potency result in [9] and in [11] was “inactive” each time. Also, the Potency in assay [10] is 0.0049 µM (active).
For `Nc1ccccc1C(=O)Oc1ccc2ccccc2c1`, the Potency result in assay [1], in assay [2], in assay [5], in [6], in [7] and in [9] was “inactive” in each case. Also, in assay [12], the Potency result is “inactive”. Besides, the results for the Potency in [14], in assay [4] and in [8] were 0.193 µM (active), 1.78 µM (active) and 54.5 µM (active), respectively.
On to `ClC1=C(Cl)[C@]2(Cl)[C@@H]3[C@@H](Cl)[C@@H](Cl)C[C@@H]3[C@@]1(Cl)C2(Cl)Cl`, for which the Potency result in assay [1], in assay [2], in assay [3], in [4], in assay [5] and in assay [6] was “inactive” throughout. For the same compound, the Potency result in assay [7], in assay [8], in assay [9], in assay [10], in assay [11] and in [13] was “inactive” each time.
